From PubChem BioAssay AID577 (University of Pittsburgh Molecular Library Screening Center, 2007)
Hit rate of the full screen: of about 65,000 compounds, about 120 (0.18%) were called active. The list comes from a sample in which actives are over-represented; it also holds similar structures and randomly drawn compounds. Unmarked numbers belong to inactive results. Cut-off read from the data, not from the text of the source: active = z-score below about -3; inactive = the rest.

Target: Genome polyprotein (West Nile virus) (UniProt P06935)
Assay: West Nile NS2B-NS3 proteinase blockers – biochemical, fluorogenic substrate, primary screen (AID 577)
Settings: WNV NS2B-NS3 protease, fluorogenic substrate Ex360/Em465; hits give low values

Genome polyprotein (West Nile virus), sequence (P06935 1371-1501 limits assumed): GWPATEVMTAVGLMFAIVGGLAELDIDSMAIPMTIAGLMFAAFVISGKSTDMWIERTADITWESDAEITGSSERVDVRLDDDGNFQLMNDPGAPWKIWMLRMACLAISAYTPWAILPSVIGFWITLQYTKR
Genome polyprotein (West Nile virus), sequence (P06935 1502-1679 limits assumed): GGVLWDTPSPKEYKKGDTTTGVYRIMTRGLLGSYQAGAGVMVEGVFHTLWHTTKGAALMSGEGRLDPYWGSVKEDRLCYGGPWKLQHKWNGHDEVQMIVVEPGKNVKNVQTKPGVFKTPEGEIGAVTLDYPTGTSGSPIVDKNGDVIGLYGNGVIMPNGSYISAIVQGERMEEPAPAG

Compared with C[C@H](NC(=O)NCCc1ccccc1)C(=O)O, CC(=O)c1ccc(NC(=O)N[C@@H](Cc2ccccc2)C(=O)O)cc1 is higher in z-score: 0.46 for the first, 1.38 for the second.

Going from CC(=O)Nc1cccc2c1[n+]([O-])c(C)c(C)[n+]2[O-] to Cc1ccc(F)cc1NC(=O)c1cccc(N(C)C)c1, the z-score falls from 1.06 to -0.19.

First: CC(NC(=O)CN1CCN(Cc2ccc(Cl)cc2)C1=O)c1ccc2c(c1)OCCO2 (centres undefined)
Second: CC(C)CNS(=O)(=O)c1ccc(OCC(=O)Nc2ccc3c(c2)OCO3)c(Cl)c1
The z-score of the first is higher: 0.67 for the first, 0.53 for the second.

Compared with COc1ccc(OC)c(-n2cc3c(=O)n(C)c(=O)n(C)c3c2)c1, CC(C)c1ccc(NS(=O)(=O)c2cn(C)c(=O)n(C)c2=O)cc1 is lower in z-score: 0.45 for the first, -1.04 for the second.

First: C=C(C)COc1ccc(-c2n[nH]c(C)c2-c2ccccc2OC)c(O)c1
Second: CCOc1ccccc1Oc1cn[nH]c1-c1ccc(OC)cc1O
The z-score of the first is higher: 0.16 for the first, -0.64 for the second.

Going from COc1ccc(CC(NC(C)=O)C(=O)NC2CCN(C(=O)Nc3ccc(C#N)cc3)CC2)cc1OC (centres undefined) to COc1ccc(CCNS(=O)(=O)c2ccc(F)cc2)cc1OC, the z-score rises from -0.8 to -0.37.

Going from Cc1cc(NC(=O)CCC(=O)N(c2cccc(F)c2)C(C(=O)NC2CCCC2)c2ccncc2)no1 (centres undefined) to Cc1ccc(C(C(=O)NC2CCCC2)N(Cc2ccco2)C(=O)CCC(=O)Nc2ccccn2)cc1 (centres undefined), the z-score falls from 1.41 to 0.98.

First: COc1ccc(CC(=O)Nc2ccc(-c3nnc(-c4ccc(C)cc4)o3)cc2)cc1
Second: CCOc1ccc(-c2nnc(-c3ccco3)o2)cc1
The z-score of the first is higher: 0.17 for the first, -0.08 for the second.

Compared with CCCn1c(O)c(CN2CCCC(C)C2)c(C)c(C#N)c1=O (centres undefined), CC1CCN(Cc2nc3c(c(=O)n(C)c(=O)n3C)n2Cc2cccc3ccccc23)CC1 is lower in z-score: -0.51 for the first, -0.71 for the second.

Compared with Clc1ccc(Cc2nn3c(-c4ccncc4)nnc3s2)cc1, Fc1ccc(OCc2nn3c(Cn4nnc5ccccc54)nnc3s2)cc1 is higher in z-score: 0.04 for the first, 1.56 for the second.

Compared with O=C(O)C1OC(C(=O)O)C2C1C(F)(F)C2(F)F (centres undefined), O=C(O)C1CC(=O)N(Cc2cccnc2)C1 (centres undefined) is lower in z-score: 1.24 for the first, -0.77 for the second.

Compared with CC1CSc2nnc(CCc3ccccc3)n21 (centres undefined), c1ccc(CCC2=NCCn3cccc32)cc1 is higher in z-score: -0.75 for the first, -0.03 for the second.

Going from CCOC(=O)C1CCCN(C(=O)c2ccc(CS(=O)(=O)c3ccc(Br)cc3)o2)C1 (centres undefined) to O=C(NCc1cccnc1)c1ccc(CS(=O)(=O)c2ccc(Br)cc2)o1, the z-score rises from -0.97 to -0.48.

Going from COc1cc2c(cc1NC(=O)CN1CCN(S(=O)(=O)c3ccc(F)cc3)CC1)oc1ccccc12 to CCOC(=O)N1CCN(C(=O)c2ccc(S(=O)(=O)c3ccc(C)cc3)c(NC(C)=O)c2)CC1, the z-score rises from -0.05 to 0.25.

Compared with CC(=O)N1C(=O)C2(Nc3ccccc3N2)c2ccccc21, CC(C)n1c(C(O)c2ccccc2)nc2ccccc21 (centres undefined) is lower in z-score: -0.34 for the first, -1.05 for the second.

First: O=S(=O)(NCc1ccccn1)c1ccc(F)cc1
Second: O=C(Nc1cccc(Cl)c1)OCc1ccccn1
The z-score of the first is lower: -0.56 for the first, 0.46 for the second.

Compared with Cc1cc(=O)n2c3c(cccc13)CCC2, Cn1c(=O)c2[nH]c(NCC3CCCO3)nc2n(-c2ccccc2)c1=O (centres undefined) is higher in z-score: -0.73 for the first, -0.17 for the second.

First: CCCCc1nc2ccccc2c(NC(=O)CN2CCN(C)CC2)c1CCC
Second: CCCCn1c(CCCNC(=O)CC)nc2ccccc21
The z-score of the first is lower: -1.27 for the first, 0.2 for the second.

First: O=C(NCc1cn2ccsc2n1)Nc1ccc(Cl)cc1
Second: CCCC(=O)Nc1cccc(-c2cn3ccsc3n2)c1
The z-score of the first is higher: -0.25 for the first, -1.1 for the second.

Compared with CCOc1ccc(NC(=O)Nc2cc(C)on2)cc1, CCCOc1ccc(NC(=O)C2CCCNC2=O)cc1 (centres undefined) is lower in z-score: 0.95 for the first, 0.11 for the second.

Compared with Cn1c(=O)c2c(ncn2CC(=O)N2CCN(c3ccccc3)CC2)n(C)c1=O, O=C(c1ccccc1)c1cccn1CC(=O)N1CCN(c2ccc(F)cc2)CC1 is lower in z-score: 0.25 for the first, -1.05 for the second.

Going from COC(=O)c1cc(NC2c3ccccc3C(=O)N2c2ccc(Cl)cn2)cc(C(=O)OC)c1 (centres undefined) to O=C1CC(Cc2ccccc2)C(=O)N1c1ccc(Cl)cn1 (centres undefined), the z-score falls from -0.39 to -1.5.

Compared with CC(C)(C)c1ccc(C(=O)NCCC(=O)NCc2ccco2)cc1, CSCCC(NC(=O)C1CCC(C)CC1)C(=O)NCc1ccco1 (centres undefined) is higher in z-score: 0.25 for the first, 0.29 for the second.

Going from CCCN(CCC)CCNC(=O)c1cc2c(C)nc3ccccc3c2o1 to Cc1c(C(=O)NCC2CCCO2)sc2nc(-c3ccccc3)cn12 (centres undefined), the z-score falls from 0.99 to 0.86.

Compared with Cc1cc2cc(CN(Cc3cccs3)Cc3nnnn3CC3CCCO3)c(=O)[nH]c2cc1C (centres undefined), CCOC(=O)Cn1c(CN(Cc2ccccc2)Cc2ccccc2)nc2c1c(=O)[nH]c(=O)n2C is higher in z-score: -0.04 for the first, 1.45 for the second.

Compared with CC(C)CCNC(=O)CN(C(=O)Cn1nnc(-c2ccc(F)cc2)n1)C1CCCC1, CCC(=O)N1CCN=C1SCc1ccc(F)cc1 is higher in z-score: -0.44 for the first, 0.56 for the second.

First: CCOC(=O)C1CCCN(C(=O)CN(c2ccc(OC)cc2)S(=O)(=O)c2c(C)noc2C)C1 (centres undefined)
Second: Cc1ccc(NC(=O)C2CCCN(S(=O)(=O)c3c(C)noc3C)C2)c(C)c1 (centres undefined)
The z-score of the first is higher: -0.04 for the first, -1.04 for the second.

First: Cc1cc(C)c(C)c(S(=O)(=O)Nc2ccc(O)cc2)c1C
Second: CCOC(=O)c1ccc(Nc2cc(C)nc3nc(C)nn23)cc1
The z-score of the first is lower: -1.62 for the first, -0.96 for the second.

Compared with CC(C(=O)N1CCOCC1)N1c2cccc3cccc(c23)S1(=O)=O (centres undefined), CCC(C(=O)N1CCOCC1)n1c(C(=O)OC)cc2occc21 (centres undefined) is lower in z-score: -0.43 for the first, -1.12 for the second.

First: CCCOc1ccc(Cn2c(O)cc(=O)[nH]c2=O)cc1
Second: CCc1nc2oc3ccccc3c(=O)c2c(=O)n1Cc1ccc(OC)cc1
The z-score of the first is higher: 0.4 for the first, -0.51 for the second.

Going from COc1ccc(CCN=C2SCC(=O)N2C)cc1OC to COc1ccc(CCNC(=O)CSc2nnc(-c3cccc(F)c3)o2)cc1OC, the z-score rises from -0.84 to 0.62.

First: Cn1c(=O)[nH]c(=O)c2c1nc(NCCCn1ccnc1)n2Cc1cccc(Br)c1
Second: COCCn1c(CN(Cc2ccccc2)Cc2ccccc2)nc2c1c(=O)n(C)c(=O)n2C
The z-score of the first is lower: -0.12 for the first, 0.73 for the second.

Compared with CC(=O)Oc1ccc2c(C)c(CC(C)O)c(=O)oc2c1 (centres undefined), CCOC(=O)c1sc(=S)n2c1[nH]c(=O)c1ccc(C(=O)OC)cc12 is lower in z-score: 5.37 for the first, 0.38 for the second.

First: COC(=O)c1ccccc1NC(=O)CSc1ccccn1
Second: O=C(COc1ccc(Cl)cc1)Nc1ccccc1CO
The z-score of the first is lower: -0.33 for the first, 1.62 for the second.

Compared with Cn1cccc1Cc1nnc(SCC(=O)NCCc2ccccc2)n1-c1ccc(F)cc1, Cc1ccc(-n2c(Cc3cccs3)nnc2SCC(=O)OC(C)C)cc1 is lower in z-score: -0.68 for the first, -0.91 for the second.

First: CC(=O)C1=C(O)C(=O)N(c2ccc(S(N)(=O)=O)cc2)C1c1ccccc1F (centres undefined)
Second: O=C(Nc1nnc(-c2ccc(Cl)cc2)o1)c1ccccc1Br
The z-score of the first is lower: -0.26 for the first, 2.56 for the second.

Compared with CN(C)c1nc(N)nc(CSc2nnnn2-c2cccc3ccccc23)n1, CCOc1ccc(OCC)c(NC(=O)CSc2nnc(Cn3cnc4ccccc43)n2C)c1 is higher in z-score: -0.13 for the first, 1.68 for the second.

Going from CS(=O)(=O)c1ccc2nc(NC(=O)C3CCCCC3)sc2c1 to CCn1cc(C(=O)NC2CCCCCC2)c(=O)c2cc(S(=O)(=O)N3CCCCC3)ccc21, the z-score falls from -0.5 to -1.17.

Compared with CCC(C)(NC(=O)c1ccccn1)C(=O)NC1CCCCC1 (centres undefined), O=C(CC1OC(=O)c2ccccc21)NC1CCCCC1 (centres undefined) is lower in z-score: 0.53 for the first, -0.53 for the second.

First: O=C(Nc1ccc2c(c1)OCO2)C1CC(c2c(F)cccc2Cl)=NO1 (centres undefined)
Second: COc1cccc(-c2nc(S(=O)(=O)c3ccccc3)c(N3CCOCC3)o2)c1
The z-score of the first is higher: 1.16 for the first, -0.88 for the second.

Going from CCSC1(SCC)N=C(N)C2(C#N)C(c3ccccc3)NC(C)=CC12C#N (centres undefined) to O=C1CCC(Cc2ccccc2)N1 (centres undefined), the z-score rises from -1.23 to 0.78.

O=C(NCC1CCCO1)C(C(=O)c1ccccc1)n1cc(Cl)ccc1=O (centres undefined) and O=C(CSC1=Nc2ccccc2C2=NC(c3ccccc3)C(=O)N12)NCC1CCCO1 (centres undefined) are the same in z-score: -0.94 for the first, -0.94 for the second.

First: CCn1cc(C(=O)N2CCN(C3CCCCC3)CC2)c2cc(OC)c(OC)cc2c1=O
Second: O=C(NC1CCCCC1)N1CCc2[nH]c3ccccc3c2C1
The z-score of the first is lower: 0.44 for the first, 0.65 for the second.

Compared with O.O.O.O=S(=O)([O-])OC[C@H]1O[C@@H](O[C@]2(COS(=O)(=O)[O-])O[C@H](OS(=O)(=O)[O-])[C@@H](OS(=O)(=O)[O-])[C@@H]2OS(=O)(=O)[O-])[C@H](OS(=O)(=O)[O-])[C@@H](OS(=O)(=O)[O-])[C@@H]1OS(=O)(=O)[O-].[Al], Cc1ccccc1-c1nc(CS(=O)(=O)CC(=O)N2CCc3ccccc3C2)c(C)o1 is higher in z-score: -0.72 for the first, -0.21 for the second.

Compared with COc1cccc(-c2nn(C)c3sc(C(=O)N4CCN(c5ccccc5)CC4)cc23)c1, Cn1nc(-c2ccc(N3CCOCC3)c(NC(=O)c3ccccc3)c2)c2ccccc2c1=O is higher in z-score: -0.13 for the first, -0.07 for the second.

Compared with O=C(O)C1CCN1C1CCCCC1 (centres undefined), Brc1cnc(N2CCCC2)nc1N1CCCCC1 is lower in z-score: -0.3 for the first, -0.6 for the second.

Compared with Oc1ccc(Cl)cc1/C=N/c1nc2ccccc2[nH]1, c1ccc(-c2cn3cccnc3n2)cc1 is higher in z-score: -0.26 for the first, 1.38 for the second.

First: CCOC(=O)C1CCN(C(=O)CC2C(=O)N(Cc3ccccc3)C(C)c3nc4ccccc4n32)CC1 (centres undefined)
Second: Cc1nn(Cc2ccccc2)c(Cl)c1C(=O)OC1CCOC1=O (centres undefined)
The z-score of the first is lower: -0.76 for the first, 0.09 for the second.

Going from CSc1sc(C)cc1C1C(C#N)=C(N)N(c2cccnc2)C2=C1C(=O)CCC2 (centres undefined) to COc1ccc(/C(O)=C2/C(=O)C(=O)N(c3nc(C)c(C)s3)C2c2ccco2)cc1 (centres undefined), the z-score falls from 0.7 to -0.46.

Compared with CCC(C)n1[nH]c(=O)c2c(C)cc(C)nc21 (centres undefined), Cc1ccc(C)c(NC(=O)C2CC(=O)N(C(C)C)C2)c1 (centres undefined) is lower in z-score: 0.11 for the first, -0.7 for the second.

Compared with CCOC(=O)c1sc(NC(=O)C(CC)Sc2nccn2C)nc1C (centres undefined), CCN(CC)C(=O)CSc1nnc(-c2cnccn2)n1-c1ccc(C)cc1 is higher in z-score: 0.77 for the first, 0.78 for the second.

Going from CCCOc1ccc2c3c(c(=O)oc2c1OCCC)CCC3 to CCCCOC(=O)NCN1C(=O)C2C3C=CC(C3)C2C1=O (centres undefined), the z-score rises from -0.02 to 0.28.

First: COc1ccc(NC(=O)CN(C)S(=O)(=O)c2ccccc2)cc1OC
Second: Cc1nnc(SCC(=O)Nn2cnnc2)s1
The z-score of the first is lower: -0.74 for the first, 0.2 for the second.

In the case of Clc1ccc(C=NC23CN4CN(CN(C4)C2)C3)cc1, the z-score is reported as 1.48.

With Cc1ccc(OCC(=O)Nc2ccc(-c3nnc(-c4ccco4)o3)cc2)cc1 the z-score was -3.16 (active).
COc1ccc(-c2cn3ccsc3n2)cc1 was tested, and the z-score was -7.48 (active).
